Data published in PubChem BioAssay (NCATS).
Where “and” joins values, the source holds several entries; their conditions need not be identical. Identical values can stand only once. Records with an inconclusive call do not appear. Calls of active or inactive are those of the source. Unless noted, calls come from the whole dose curve; as a rule, active = well fitted curve in the direction sought with a large enough effect; inconclusive = small, poorly fitted or top-dose-only effect, or another doubt; inactive = no such curve, though single readings can be large; an effect the other way counts as inactive or inconclusive.

Columns and labels:
[1] = Cell Viability - N2a (AID 540); conditions: N2a mouse neuroblastoma cell viability; activity change, negative = cytotoxicity: at 92.2 µM (top of the series);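 note: cells exposed to compound for 40 h at 37 °C; plate controls were DMSO alone for no effect and tamoxifen control for full effect; nearly all actives have a fitted effect of over 45% in size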
In short: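 Luminescent ATP signal (CellTiter-Glo, 20 min at room temperature) served as the viability read-out after N2a cells were treated with compounds for 40 hours at 37 °C. Concentration-response data were fitted to the Hill equation for AC50.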

[2] = Cell Viability - Renal Proximal Tubule (AID 545); conditions: renal proximal tubule cells viability, primary cells of rat origin; at 91.7 µM (top of the series); note: nearly all actives have a fitted effect of over 40% in size
In short: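 Rat kidney proximal tubule cells, freshly isolated; 1000 cells/well, 5 hr settle, compound 40 hr 37 °C. CellTiter-Glo 20 min RT, luminescence read. AC50 by standard Hill fit.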

[3] = Cellular Toxicity (caspase-3) Jurkat (AID 655); conditions: Jurkat caspase-3 activation, luminescence, DMSO = 0%, tamoxifen = 100%; at 92.2 µM (top of the series);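 note: cells exposed to compound for 16 h at 37 °C before reading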
In short: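 Luminescent caspase-3/7 readout (aminoluciferin substrate cleavage) in human T-cell leukemia Jurkat cells after 16 hr compound exposure. Concentration-response normalized to DMSO and 100 uM tamoxifen; AC50 by standard Hill equation.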

[4] = Cell Viability - LYMP1-003 - Assay at 24 hr (AID 963);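 note: plate controls were DMSO only for no effect and tetraoctylammonium bromide positive control for full effect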
In short: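 Cells seeded at 2500/well, 5 hr at 37 C; compounds added; 24 hr at 37 C; CellTiter-Glo added, 30 min room temperature; luminescence read. Decrease in ATP taken as cytotoxicity, AC50 from Hill modelling.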

[5] = Cell Viability - LYMP2-004 (AID 966);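 note: plate controls were DMSO only for no effect and tetraoctylammonium bromide control for full effect; nearly all actives have a fitted effect of over 65% in size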
In short: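 Cells seeded 2500/well, rested 5 hr at 37 C, dosed across a concentration series, incubated 24 hr at 37 C, then CellTiter-Glo added for 30 min at room temperature and luminescence read. Hill fitting gave AC50.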

[6] = Cell Viability - LYMP2-005 (AID 967);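 note: plate controls were DMSO only for no effect and 92 µM tetraoctylammonium bromide control for full effect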
In short: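 Steps: seed 2500 LYMP2-005 cells/well, incubate 5 h at 37 C, add compound, incubate 24 h at 37 C, add CellTiter-Glo, wait 30 min at RT, read luminescence. Concentration-response data fitted to Hill equation for AC50.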

[7] = Cell Viability - LYMP2-015 (AID 971);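 note: 0% = DMSO only and full effect = 92 µM tetraoctylammonium bromide; nearly all actives have a fitted effect of over 55% in size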
In short: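 Luminescent ATP read-out (CellTiter-Glo) served as the viability measure after lymphoblastoid cells were exposed to compounds for 24 hours at 37 C. Concentration-response data were fitted with the Hill equation to give AC50.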

[8] = Cell Viability - LYMP2-019 (AID 973);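 note: 0% = DMSO alone and full effect = 92 µM tetraoctylammonium bromide; nearly all actives have a fitted effect of over 55% in size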
In short: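 Luminescent ATP read-out (CellTiter-Glo, 30 min room temperature) served as the viability measure after 24 hr treatment of lymphoblastoid cells at 37 C. Concentration-response data were fitted to the Hill equation for AC50.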

[9] = Cell Viability - LYMP2-021 (AID 974);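 note: compound exposure lasts 24 hours at 37 °C; % is set by controls: 0 for no effect and ±100 for the full control effect; nearly all actives have a fitted effect of over 55% in size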
In short: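 Plate 2500 lymphoblastoid cells per well and incubate 5 hr at 37 C. Add compounds over a concentration range and incubate 24 hr at 37 C. Add CellTiter-Glo, wait 30 min at room temperature, read luminescence.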

[10] = Cell Viability - LYMP2-023 (AID 975);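 note: cellular ATP measured by luciferase luminescence as viability proxy; plate controls were DMSO only for no effect and 92 µM tetraoctylammonium bromide control for full effect; nearly all actives have a fitted effect of over 55% in size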
In short: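 2500 cells/well, 5 hr 37 C; cpd 24 hr 37 C; CellTiter-Glo, 30 min RT; luminescence. qHTS conc-response, Hill fit -> AC50. Pos ctrl tetraoctylammonium bromide.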

[11] = Cell Viability - LYMP2-025 (AID 976);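 note: plate controls were DMSO only for no effect and tetraoctylammonium bromide control for full effect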
In short: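 Seed 2500 LYMP2-025 cells/well; 5 hr at 37 C; add compound; 24 hr at 37 C; add CellTiter-Glo; 30 min RT; read luminescence. AC50 from Hill-modelled concentration-response.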

[12] = Cell Viability - LYMP2-002 (AID 977);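 note: compound exposure lasted 24 h at 37 °C; plate controls were DMSO only for no effect and 92 µM tetraoctylammonium bromide for full effect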
In short: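 Human lymphoblastoid LYMP2-002 cells, 2500 per well, exposed to compounds for 24 h at 37 C in complete medium; viability read as intracellular ATP by CellTiter-Glo luminescence, AC50 from Hill fits.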

[13] = Cell Viability - LYMP2-006 (AID 978); note: % is set by controls: 0 for no effect and ±100 for the full control effect; nearly all actives have a fitted effect of over 60% in size
In short: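 qHTS, 1536-well; 2500 cells/well, 5 hr 37 C; cpd 24 hr 37 C; CellTiter-Glo 30 min RT; luminescence. Tetraoctylammonium bromide pos. ctrl. AC50 via Hill eqn.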

[14] = Cell Viability - LYMP2-008 (AID 980); note: % is set by controls: 0 for no effect and ±100 for the full control effect; nearly all actives have a fitted effect of over 60% in size
In short: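 qHTS, human lymphoblastoid line, 2500 cells/well; 5 hr preincubation, 24 hr compound, 37 C. CellTiter-Glo ATP luminescence. AC50 via Hill equation. Tetraoctylammonium bromide positive control.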

[15] = Cell Viability - LYMP2-026 (AID 989); note: % is set by controls: 0 for no effect and ±100 for the full control effect; nearly all actives have a fitted effect of over 50% in size
In short: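 Luminescent ATP signal (CellTiter-Glo, 30 min room temperature) measures viable lymphoblastoid cells after 24 hr compound treatment at 37 C. Decreased ATP reflects acute toxicity; AC50 values come from Hill-equation modeling.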

[16] = Cell Viability - LYMP1-002 - Assay at 24 hr (AID 993); note: % is set by controls: 0 for no effect and ±100 for the full control effect
In short: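 Cells plated 2500/well, 5 hr 37 C; compounds added, 24 hr 37 C; CellTiter-Glo added, 30 min RT; luminescence read. Tetraoctylammonium bromide positive control. Hill-equation AC50.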

[17] = Cell Viability - LYMP1-002 - Assay at 40 hr (AID 994);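 note: 0% = DMSO only and full inhibition = 92 µM tetraoctylammonium bromide; nearly all actives have a fitted effect of over 60% in size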
In short: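 Luminescent ATP signal served as the viability readout, with decreases taken as toxicity. Cells were treated with compounds across a concentration range for 40 hours at 37 C, and AC50 values came from standard Hill modeling.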

[18] = biological target: Retinoic acid receptor RXR-alpha (Homo sapiens) (UniProt P19793); experiment: qHTS assay for small molecule antagonists of retinoid X receptor alpha signaling (AID 588546; active = well fitted inhibition curve with a large enough effect in the signal ratio, with a control signal flat, not every such curve was filed as active; the % refers to the signal ratio;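 note: cells stimulated with 9-cis-retinoic acid as agonist; % is set by controls: 0 for no effect and ±100 for the full control effect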); conditions: HEK293T RXRa-UAS-bla, beta-lactamase ratio, antagonist mode
In short: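 Beta-lactamase reporter inhibition, read as CCF4 fluorescence ratio (ex 405, em 460/530 nm) after 2 h at RT. HEK293T UAS-bla cells, 2500/well, were stimulated with 9-cis-RA at 500 or 100 nM final alongside test compound for 18 h at 37 C.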

[19] = qHTS assay for small molecule agonists of the antioxidant response element (ARE) signaling pathway measured by Nrf2-dependant transcriptional activity - cell viability counter screen (AID 720653; active = well fitted curve in the direction sought with a large enough effect in the repeat runs; an effect the other way counts as inactive or inconclusive; note: % is set by controls: 0 for no effect and ±100 for the full control effect); conditions: ARE-bla HepG2 viability, CellTiter-Glo ATP luminescence, 16 h; max response: active compounds read low
In short: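 ARE-bla HepG2 cells treated with compounds for 16 h at 37C; this counter screen measures viability as intracellular ATP by CellTiter-Glo luminescence after 30 min at room temperature.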

[20] = qHTS assay for cell viability of the p53RE-bla HCT-116 cell line (AID 743292)
In short: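 Viability of compound-treated p53RE-bla HCT-116 cells is taken from ATP-dependent luciferase luminescence. Treatment lasts 16 h at 37 C after a 5 h settling period; detection follows 30 min at room temperature.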

Retinoic acid receptor RXR-alpha (Homo sapiens), sequence (P19793 whole entry, looked up): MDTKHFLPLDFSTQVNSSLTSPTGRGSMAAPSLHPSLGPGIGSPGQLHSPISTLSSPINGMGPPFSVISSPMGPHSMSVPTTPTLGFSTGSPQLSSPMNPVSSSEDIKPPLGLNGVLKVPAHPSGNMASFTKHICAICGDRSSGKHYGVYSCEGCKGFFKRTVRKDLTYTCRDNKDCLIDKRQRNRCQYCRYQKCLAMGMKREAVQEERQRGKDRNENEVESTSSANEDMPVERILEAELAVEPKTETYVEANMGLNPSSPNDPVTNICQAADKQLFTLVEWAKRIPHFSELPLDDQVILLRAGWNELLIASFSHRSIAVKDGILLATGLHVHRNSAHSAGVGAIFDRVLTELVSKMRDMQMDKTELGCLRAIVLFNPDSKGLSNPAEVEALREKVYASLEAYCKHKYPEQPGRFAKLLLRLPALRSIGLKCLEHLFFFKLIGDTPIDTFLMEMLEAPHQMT

CN(C)CCCCCCN(C)C
inactive: activity change, negative = cytotoxicity [1] 1.64% | activity change, negative = cytotoxicity [2] -0.404% | caspase-3 activation [3] -2.92% | Potency [4] | Potency [5] | Potency [6] | Potency [7] | Potency [8] | Potency [9] | Potency [10] | Potency [11] | Potency [12] | Potency [13] | Potency [14] | Potency [15] | Potency [16] | Potency [17] | max response [18] 23.1% | max response [19] 1.08% | Potency [20]

c1ccccc1
inactive: activity change, negative = cytotoxicity [1] -0.296% and -3.09% | activity change, negative = cytotoxicity [2] 3.93% and -11% | caspase-3 activation [3] 0.593% and 0.461% | Potency [4] | Potency [5] | Potency [6] | Potency [7] | Potency [8] | Potency [9] | Potency [10] | Potency [11] | Potency [12] | Potency [13] | Potency [14] | Potency [15] | Potency [16] | Potency [17] | max response [19] -0.292% [middle of 4 runs] | Potency [20]

S=C1NC=NC2N=CNC12 (stereo not given)
inactive: caspase-3 activation [3] 20.1% | Potency [6] | Potency [7] | Potency [12] | Potency [13] | max response [18] -10.4%

CCCCC(CC)CN (stereo not given)
inactive: activity change, negative = cytotoxicity [1] -20.4% and 2.62% | activity change, negative = cytotoxicity [2] -8.31% and 1.31% | caspase-3 activation [3] -1.36% and 1.48% | Potency [4] | Potency [5] | Potency [6] | Potency [7] | Potency [8] | Potency [9] | Potency [10] | Potency [11] | Potency [12] | Potency [13] | Potency [14] | Potency [15] | Potency [16] | Potency [17] | max response [18] 27.8% and 7.94% | max response [19] -5.16% and -12.4% | Potency [20]

COCC(=O)O
inactive: activity change, negative = cytotoxicity [1] 3.33% | activity change, negative = cytotoxicity [2] -6.52% | caspase-3 activation [3] 0.941% | Potency [4] | Potency [5] | Potency [6] | Potency [7] | Potency [8] | Potency [9] | Potency [10] | Potency [11] | Potency [12] | Potency [13] | Potency [14] | Potency [15] | Potency [16] | Potency [17] | max response [18] 8.65% and -6.69% | max response [19] 8.69% and 6.89% | Potency [20]

OCCNCCO
inactive: activity change, negative = cytotoxicity [1] 6.19% | activity change, negative = cytotoxicity [2] -1.22% | caspase-3 activation [3] 2.36% | Potency [4] | Potency [5] | Potency [6] | Potency [7] | Potency [8] | Potency [9] | Potency [10] | Potency [11] | Potency [12] | Potency [13] | Potency [14] | Potency [15] | Potency [16] | Potency [17] | max response [18] -2.15% and -2.6% | max response [19] 2.63% and -10.1% | Potency [20]

Cc1ccc([N+](=O)[O-])cc1N
inactive: activity change, negative = cytotoxicity [1] -2.12% | activity change, negative = cytotoxicity [2] -8.34% | caspase-3 activation [3] -0.45% | Potency [4] | Potency [5] | Potency [6] | Potency [7] | Potency [8] | Potency [9] | Potency [10] | Potency [11] | Potency [12] | Potency [13] | Potency [14] | Potency [15] | Potency [16] | Potency [17] | max response [18] -2.87% and -11.4% | max response [19] -2.84% and 7.73% | Potency [20]

CCC(C)c1ccccc1O (stereo not given)
inactive: activity change, negative = cytotoxicity [1] 0.301% and 2.4% | activity change, negative = cytotoxicity [2] 2.94% and 2.27% | caspase-3 activation [3] 0.687% and -0.479% | Potency [4] | Potency [5] | Potency [6] | Potency [7] | Potency [8] | Potency [9] | Potency [10] | Potency [11] | Potency [12] | Potency [13] | Potency [14] | Potency [15] | Potency [16] | Potency [17] | max response [18] 0.496% and -0.838% and 1.78% | max response [19] 15.2% and -6.24% and -8.74% | Potency [20]

O=NO
inactive: activity change, negative = cytotoxicity [1] -19.4% and -4.96% | activity change, negative = cytotoxicity [2] -3.27% and -5.21% | caspase-3 activation [3] -1.69% and 0.278% | Potency [4] | Potency [5] | Potency [6] | Potency [7] | Potency [8] | Potency [9] | Potency [10] | Potency [11] | Potency [12] | Potency [13] | Potency [14] | Potency [15] | Potency [16] | Potency [17] | max response [18] 16.8% and -9.55% | max response [19] -5.36% and 6.29% | Potency [20]

CC(=O)OC/C=C(\C)CCC=C(C)C
inactive: activity change, negative = cytotoxicity [1] -0.528% | activity change, negative = cytotoxicity [2] 3.05% | caspase-3 activation [3] 1.05% | Potency [4] | Potency [5] | Potency [6] | Potency [7] | Potency [8] | Potency [9] | Potency [10] | Potency [11] | Potency [12] | Potency [13] | Potency [14] | Potency [15] | Potency [16] | Potency [17] | max response [18] 5.08% and 4.69% | max response [19] -2.65% and 12.5% | Potency [20]

CCO[Si](CCCN)(OCC)OCC
inactive: activity change, negative = cytotoxicity [1] -19% | activity change, negative = cytotoxicity [2] -12% | caspase-3 activation [3] 1.79% | Potency [4] | Potency [5] | Potency [6] | Potency [7] | Potency [8] | Potency [9] | Potency [10] | Potency [11] | Potency [12] | Potency [13] | Potency [14] | Potency [15] | Potency [16] | Potency [17] | max response [18] 16.1% and 0.599% | max response [19] -1.9% and -14% | Potency [20]
